From PubChem BioAssay
Calls of active or inactive are those of the source.

Assays:
[1] = binders of probe aFSTL3 on microarray, primary screen, stem cell growth factor project, biochemical, small-molecule microarray, fluorescence 635/667 (AID 1064); conditions: higher = more signal;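 note: measures binding of the biotinylated anti-FSTL3 antibody to printed compounds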
[2] = binders from COS7 lysate, DM2A8 probe, primary screen, torsin A project, cell lysate, small-molecule microarray, fluorescence 635/667 (AID 1065); conditions: higher = more signal, COS7 lysate expressing mutant human TOR1A
[3] = binders of probe aFGF2 on microarray, primary screen, stem cell growth factor project, biochemical, small-molecule microarray, fluorescence 635/667 (AID 1067); conditions: higher = more signal;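 note: measures binding of biotinylated aFGF2 protein to printed compounds on slides; z-score merges feature fluorescence and signal-to-noise across triplicate slides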
[4] = binders of probe aFGF10 on microarray, primary screen, stem cell growth factor project, biochemical, small-molecule microarray, fluorescence 635/667 (AID 1071); conditions: higher = more signal;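 note: score merges 667 nm spot intensity and signal to noise from triplicate slides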
[5] = molecular target: Neurogenic locus notch homolog protein 2 (Homo sapiens) (UniProt Q04721); assay: Notch2 binders on small-molecule microarrays, primary screen, biochemical, small-molecule microarray, 635 nm fluorescence, stem cell growth factors (AID 1073); conditions: Notch2 binding, higher = more signal
Chain of Neurogenic locus notch homolog protein 2 (Homo sapiens) (Q04721 whole entry, looked up, canonical isoform): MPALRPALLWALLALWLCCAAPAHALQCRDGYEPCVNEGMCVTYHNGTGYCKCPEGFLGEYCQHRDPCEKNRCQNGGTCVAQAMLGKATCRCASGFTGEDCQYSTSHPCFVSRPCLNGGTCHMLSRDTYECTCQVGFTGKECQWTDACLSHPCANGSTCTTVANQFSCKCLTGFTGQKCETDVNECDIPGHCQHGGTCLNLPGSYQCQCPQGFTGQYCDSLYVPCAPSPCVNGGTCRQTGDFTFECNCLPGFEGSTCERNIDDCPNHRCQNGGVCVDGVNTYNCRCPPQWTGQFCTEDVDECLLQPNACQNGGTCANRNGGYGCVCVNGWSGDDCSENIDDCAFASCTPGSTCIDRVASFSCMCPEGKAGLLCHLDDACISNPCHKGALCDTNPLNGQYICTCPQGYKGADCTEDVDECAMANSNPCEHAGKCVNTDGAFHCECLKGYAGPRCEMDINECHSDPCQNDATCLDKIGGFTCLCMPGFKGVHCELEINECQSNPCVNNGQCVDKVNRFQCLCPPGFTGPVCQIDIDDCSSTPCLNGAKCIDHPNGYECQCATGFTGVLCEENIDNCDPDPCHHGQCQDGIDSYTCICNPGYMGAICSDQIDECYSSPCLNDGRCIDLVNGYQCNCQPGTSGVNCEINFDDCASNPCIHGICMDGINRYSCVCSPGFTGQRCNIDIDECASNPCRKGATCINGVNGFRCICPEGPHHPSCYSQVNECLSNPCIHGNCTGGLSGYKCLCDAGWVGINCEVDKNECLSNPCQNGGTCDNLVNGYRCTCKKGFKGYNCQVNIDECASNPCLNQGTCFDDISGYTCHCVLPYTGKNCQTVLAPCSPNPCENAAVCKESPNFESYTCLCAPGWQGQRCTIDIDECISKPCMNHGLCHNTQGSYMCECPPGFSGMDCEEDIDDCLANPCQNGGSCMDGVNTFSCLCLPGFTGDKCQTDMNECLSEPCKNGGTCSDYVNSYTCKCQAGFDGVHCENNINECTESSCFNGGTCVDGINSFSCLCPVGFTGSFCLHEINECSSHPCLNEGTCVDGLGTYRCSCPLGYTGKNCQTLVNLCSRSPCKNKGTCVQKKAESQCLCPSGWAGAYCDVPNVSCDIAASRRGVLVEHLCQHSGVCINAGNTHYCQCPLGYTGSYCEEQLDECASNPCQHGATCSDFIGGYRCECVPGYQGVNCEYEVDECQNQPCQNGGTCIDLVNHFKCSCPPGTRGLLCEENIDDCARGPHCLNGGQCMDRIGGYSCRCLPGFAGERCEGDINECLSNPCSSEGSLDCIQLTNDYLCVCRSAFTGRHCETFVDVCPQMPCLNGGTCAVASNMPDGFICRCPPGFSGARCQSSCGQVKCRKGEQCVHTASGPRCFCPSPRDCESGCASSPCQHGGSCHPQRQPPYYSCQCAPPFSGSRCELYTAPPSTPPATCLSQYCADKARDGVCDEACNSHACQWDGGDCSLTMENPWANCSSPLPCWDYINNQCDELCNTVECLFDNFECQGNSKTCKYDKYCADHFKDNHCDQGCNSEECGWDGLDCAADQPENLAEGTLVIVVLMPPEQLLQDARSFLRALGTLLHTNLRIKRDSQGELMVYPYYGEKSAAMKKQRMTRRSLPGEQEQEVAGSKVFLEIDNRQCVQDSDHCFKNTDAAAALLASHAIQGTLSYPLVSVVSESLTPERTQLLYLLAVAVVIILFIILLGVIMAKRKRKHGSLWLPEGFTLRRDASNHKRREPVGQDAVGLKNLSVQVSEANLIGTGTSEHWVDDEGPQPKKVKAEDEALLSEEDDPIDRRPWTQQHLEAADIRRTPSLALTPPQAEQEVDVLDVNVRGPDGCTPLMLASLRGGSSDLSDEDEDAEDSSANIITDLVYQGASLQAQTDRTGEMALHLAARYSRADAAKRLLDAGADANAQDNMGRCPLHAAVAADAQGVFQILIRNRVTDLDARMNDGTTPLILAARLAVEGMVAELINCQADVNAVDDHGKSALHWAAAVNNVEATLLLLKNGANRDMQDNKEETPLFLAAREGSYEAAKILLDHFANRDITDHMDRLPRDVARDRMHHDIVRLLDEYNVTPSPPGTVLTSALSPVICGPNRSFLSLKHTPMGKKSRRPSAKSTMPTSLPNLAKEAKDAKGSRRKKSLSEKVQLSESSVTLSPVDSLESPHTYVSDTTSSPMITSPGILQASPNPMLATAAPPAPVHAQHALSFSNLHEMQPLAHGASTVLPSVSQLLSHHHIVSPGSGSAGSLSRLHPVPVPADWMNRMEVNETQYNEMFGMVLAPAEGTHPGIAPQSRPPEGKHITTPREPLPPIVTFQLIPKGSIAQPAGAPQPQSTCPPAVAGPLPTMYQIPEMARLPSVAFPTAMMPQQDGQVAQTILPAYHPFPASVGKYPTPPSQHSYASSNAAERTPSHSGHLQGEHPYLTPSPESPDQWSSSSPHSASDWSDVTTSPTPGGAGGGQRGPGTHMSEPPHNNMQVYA

[6] = molecular target: Pro-neuregulin-1, membrane-bound isoform (Homo sapiens) (UniProt Q02297); assay: NRG1 binders on small-molecule microarrays, primary screen, psychiatric disease protein project, biochemical, small-molecule microarray, fluorescence 635/667 (AID 1075); conditions: NRG1 binding, 635 nm fluorescence, higher = more signal;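 note: score combines 667 nm spot fluorescence with signal to noise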
Chain of Pro-neuregulin-1, membrane-bound isoform (Homo sapiens) (Q02297 whole entry, looked up, the tested form may be a part, canonical isoform): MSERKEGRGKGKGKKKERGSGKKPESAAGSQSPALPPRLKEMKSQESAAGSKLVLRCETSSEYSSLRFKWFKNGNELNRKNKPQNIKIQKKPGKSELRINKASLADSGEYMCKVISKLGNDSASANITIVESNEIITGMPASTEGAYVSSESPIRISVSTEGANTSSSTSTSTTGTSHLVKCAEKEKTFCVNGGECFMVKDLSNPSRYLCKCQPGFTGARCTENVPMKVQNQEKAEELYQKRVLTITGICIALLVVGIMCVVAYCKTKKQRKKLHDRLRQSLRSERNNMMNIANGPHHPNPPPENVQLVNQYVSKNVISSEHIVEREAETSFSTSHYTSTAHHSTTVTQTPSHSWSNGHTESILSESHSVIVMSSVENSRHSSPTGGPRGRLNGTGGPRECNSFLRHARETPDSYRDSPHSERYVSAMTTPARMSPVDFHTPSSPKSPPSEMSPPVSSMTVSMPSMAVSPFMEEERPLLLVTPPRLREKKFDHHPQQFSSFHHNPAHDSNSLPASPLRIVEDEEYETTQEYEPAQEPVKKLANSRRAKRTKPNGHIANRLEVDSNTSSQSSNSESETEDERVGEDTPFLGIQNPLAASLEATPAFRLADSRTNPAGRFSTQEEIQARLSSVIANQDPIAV

[7] = system: Neuregulin-1 EGF-like domain; assay: binders of neuregulin-1 EGF-like domain, primary screen, biochemical, small-molecule microarray, 635 nm fluorescence (AID 1081); conditions: small-molecule microarray binding, higher = more signal;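 note: binding of the protein to compounds printed on small-molecule microarray slides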
[8] = FRG1 promoter luciferase signal modulators, primary screen, FRG1 inhibition for FSHD, cell-based, C2C12 myotubes, firefly/Renilla luciferase, luminescence (AID 1084); conditions: higher = more signal, called active from +8 up or from −8 down
[9] = binders of probe aFST on microarray, primary screen, stem cell growth factor project, biochemical, small-molecule microarray, fluorescence 635/667 (AID 1086); conditions: higher = more signal;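 note: score merges 667 nm fluorescence with signal-to-noise of each printed compound spot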
[10] = binders of probe aHhip on microarray, primary screen, stem cell growth factor project, biochemical, small-molecule microarray, fluorescence 635/667 (AID 1087); conditions: higher = more signal;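 note: score merges spot fluorescence at 667nm with spot signal to noise ratio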
[11] = system: PRMT1 (protein arginine N-methyltransferase 1); assay: PRMT1 binders on small-molecule microarrays, primary screen, biochemical, small-molecule microarray, 635 nm fluorescence (AID 1088); conditions: small-molecule microarray binding, higher = more signal;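 note: binding of Prmt1 protein to compounds spotted on small-molecule microarray slides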
[12] = yeast growth modulation, basal conditions, primary screen, YJM789 clinical isolate, OD600, 24 h (AID 1089);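 note: growth of clinical yeast isolate S. cerevisiae YJM 789 seeded 1000 cells per well; test concentration not given here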; conditions: S. cerevisiae YJM789 growth, higher = more signal, called active from +8 up or from −8 down
[13] = fission yeast growth modulation, primary screen, strain 972, OD600, 24 h, no modulator (AID 1090);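 note: basal condition with compound alone and no growth modifier present; test concentration not given here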; conditions: S. pombe 972 growth, higher = more signal, called active from +8 up or from −8 down
[14] = S. cerevisiae growth modulation with rapamycin, primary screen, strain BY4716, OD600, 96 h (AID 1091); conditions: higher = more signal, called active from +8 up or from −8 down; note: test concentration not given here
[15] = molecular target: Torsin-1A-interacting protein 2 (Homo sapiens) (UniProt Q8NFQ8); assay: LULL1 binders on small-molecule microarray, primary screen, cell lysate, human LULL1 lysate, 635/667 nm fluorescence (AID 1092); conditions: hLULL1 lysate binding, 635 nm fluorescence, higher = more signal;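 note: probe is lysate of COS7 cells overexpressing human LULL1; score merges per-feature 667 nm fluorescence with signal-to-noise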
Chain of Torsin-1A-interacting protein 2 (Homo sapiens) (Q8NFQ8 whole entry, looked up): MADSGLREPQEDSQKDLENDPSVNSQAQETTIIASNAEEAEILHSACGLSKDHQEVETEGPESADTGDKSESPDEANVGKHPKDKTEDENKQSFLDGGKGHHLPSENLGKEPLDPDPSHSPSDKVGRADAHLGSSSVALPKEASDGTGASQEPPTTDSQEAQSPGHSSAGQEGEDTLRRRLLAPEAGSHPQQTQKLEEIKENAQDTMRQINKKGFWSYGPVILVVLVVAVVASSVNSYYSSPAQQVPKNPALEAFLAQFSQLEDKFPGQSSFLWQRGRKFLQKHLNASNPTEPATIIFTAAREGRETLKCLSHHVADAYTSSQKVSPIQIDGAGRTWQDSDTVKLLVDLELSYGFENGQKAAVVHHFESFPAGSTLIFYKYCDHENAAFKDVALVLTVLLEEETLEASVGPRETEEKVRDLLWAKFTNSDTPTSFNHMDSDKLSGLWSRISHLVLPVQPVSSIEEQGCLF

[16] = E. coli growth modulation, two-sided OD650, primary screen, E. coli filamentation project, strain DRC41, 24 h (AID 1093); conditions: OD650, 24 h, higher = more signal, called active from +8 up or from −8 down;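 note: MC1000 strain lacking acrAB efflux and sulA so SOS filamentation is blocked; test concentration not given here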
[17] = small-molecule microarray binders of probe aLefty2, primary screen, biochemical, biotinylated probe, 635/667 nm fluorescence (AID 1094); conditions: higher = more signal;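 note: score merges spot fluorescence near 667 nm with spot signal-to-noise ratio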
[18] = system: Noggin (protein binding on small-molecule microarray); assay: Noggin binders on small-molecule microarray, primary screen, biochemical, 635/667 nm fluorescence (AID 1095); conditions: 635 nm fluorescence, higher = more signal;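 note: score merges 667 nm feature fluorescence with signal to noise over triplicate slides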
[19] = molecular target: Neurogenic locus notch homolog protein 3 (Homo sapiens) (UniProt Q9UM47); assay: NOTCH3 binders on small-molecule microarray, primary screen, biochemical, 635/667 nm fluorescence (AID 1096); conditions: NOTCH3 binding, 635 nm fluorescence, higher = more signal
[20] = small-molecule microarray binders of probe aEGFR, primary screen, biochemical, biotinylated probe, 635/667 nm fluorescence (AID 1097); conditions: higher = more signal;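 note: probe is a biotinylated anti-EGFR antibody binding compounds printed on slides; score combines fluorescence near 667 nm and signal to noise of each spot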

Structure (SMILES) | composite z-score [1] | composite z-score [2] | composite z-score [3] | composite z-score [4] | composite z-score [5] | composite z-score [6] | composite z-score [7] | z-score [8] | composite z-score [9] | composite z-score [10] | composite z-score [11] | z-score [12] | z-score [13] | z-score [14] | composite z-score [15] | z-score [16] | composite z-score [17] | composite z-score [18] | composite z-score [19] | composite z-score [20]
CCOC(=O)[C@H](CC(C)C)NC(=O)CCC1CC(OC(=O)NCc2cccc3ccccc23)CC2(CCCC(COC(=O)NCc3ccncc3)O2)O1 (stereo not given in full) | -0.678 | 0.298 | -0.151 | 0.633 | 1.12 | 0.547 | 0.783 | -0.689 (inactive) | 0.407 | -0.236 | 1.56 | 0.649 (inactive) | 0.462 (inactive) | 0.678 (inactive) | 1.58 | 0.409 (inactive) | -0.166 | 0.433 | 0.789 | 0.157
COC(=O)[C@@H]1CC[C@H](C)[C@@H](c2ccc(C)cc2)N1C(=O)c1ccc(C=NO[C@H](C)c2cn([C@@H]3COC[C@H]3O)nn2)cc1 | -0.591 | -0.314 | -0.0459 | 0.515 | 1.14 | 0.122 | 0.972 | 0.191 (inactive) | 0.165 | -0.124 | 1.12 | 0.524 (inactive) | -0.0358 (inactive) | 0.726 (inactive) | 2.06 | 1.67 (inactive) | -0.138 | 0.258 | 1.09 | 0.212
CC1O[C@H]2C3=C(C(=O)[C@@H]4O[C@@H]4[C@H]3O)[C@@H]1C1[C@@H](C)OC=C3[C@H](O)C4O[C@@H]4C(=NOCc4ccccc4)[C@]312 (stereo not given in full) | -0.379 | -0.488 | -0.166 | 0.0246 | 0.112 | -0.505 | -0.0339 | -1.15 (inactive) | -0.123 | -0.216 | -0.543 | 0.247 (inactive) | -0.602 (inactive) | 0.089 (inactive) | 0.578 | -0.42 (inactive) | -0.192 | 0.521 | -0.128 | -0.148
CCOC(=O)[C@H](CC(C)C)NC(=O)CCC1CC(OC(=O)NCc2cccc3ccccc23)CC2(CCCC(COC(=O)NCC3CCCCC3)O2)O1 (stereo not given in full) | -0.338 | 0.194 | -0.0744 | 0.54 | 0.763 | 0.589 | 0.907 | 0.791 (inactive) | 0.615 | 0.0623 | 1.47 | -0.402 (inactive) | -0.947 (inactive) | 0.0127 (inactive) | 1.11 | -0.683 (inactive) | -0.0151 | 0.895 | 0.818 | -0.0828
COc1cccc([C@@H]2Oc3ccc(OC)cc3C(=O)[C@H]2O)c1 | -0.457 | 0.0796 | 0.0288 | 0.209 | 0.5 | 0.788 | 1.04 | 7.25 (inactive) | -0.0662 | -0.0994 | 0.597 | -2.23 (inactive) | -4.98 (inactive) | -2.1 (inactive) | 0.704 | 0.349 (inactive) | -0.173 | 0.052 | 0.415 | -0.0697
C[C@@H]1NC(=O)[C@@H](C)COC(=O)[C@H](C)NC(=O)[C@@H](C)COC1=O | -0.537 | 0.472 | -0.121 | 0.489 | 0.51 | -0.292 | 1.14 | -3.49 (inactive) | 0.253 | 0.0623 | 0.455 | -0.335 (inactive) | -0.924 (inactive) | -1.94 (inactive) | 1.03 | -0.0698 (inactive) | -0.0186 | 0.79 | -0.0611 | 0.132
O=c1n(Cc2cc3c(cc2Cl)OCO3)c(=O)n2n1CC[C@@H]1C(=NOCc3ccccc3)[C@H]3O[C@H]3[C@@H](O)[C@@H]12 | -0.381 | 0.188 | -0.14 | 0.47 | 0.589 | 0.114 | 0.428 | -0.611 (inactive) | 0.764 | -0.0645 | 0.499 | -1.97 (inactive) | -1.25 (inactive) | -0.756 (inactive) | -0.056 | -0.363 (inactive) | -0.0963 | 0.498 | 0.68 | -0.0371
O=C1C[C@@H](O)[C@@H](O)[C@@H]2[C@@H]3C(=O)N(C[C@@H]4CCCO4)C(=O)[C@@H]3CC[C@@H]12 | -0.58 | 0.203 | -0.0329 | 0.58 | 0.686 | 0.123 | 0.459 | -1.13 (inactive) | 0.817 | 0.21 | 0.282 | -0.217 (inactive) | -0.519 (inactive) | -0.404 (inactive) | 1.17 | 0.48 (inactive) | -0.0708 | 0.658 | 0.472 | 0.091
Cc1ccc(S(=O)(=O)N[C@H]2COC(=O)CC=C[C@H](C)[C@@H](NS(=O)(=O)c3ccc(C)cc3)COC(=O)CC=C[C@@H]2C)cc1 | -0.546 | 0.391 | 0.16 | 0.395 | 0.434 | -0.107 | 0.0446 | 1.41 (inactive) | -0.118 | 0.166 | 0.405 | -0.293 (inactive) | 0.518 (inactive) | 0.0667 (inactive) | 0.247 | 0.0401 (inactive) | -0.126 | 0.601 | 0.321 | -0.068
CCOC(=O)[C@H](Cc1ccccc1)NC(=O)CCC1CC(OC(=O)NCc2cccc3ccccc23)CC2(CCCC(COC(=O)NCCC(C)C)O2)O1 (stereo not given in full) | -0.499 | 0.283 | -0.0895 | 0.0687 | -0.756 | -0.348 | 0.751 | 1.41 (inactive) | -0.219 | -0.0994 | -0.923 | -1.04 (inactive) | -0.0031 (inactive) | -1.36 (inactive) | 0.284 | -0.444 (inactive) | 0.0062 | 0.0111 | -0.435 | -0.128
